Experimental findings from PubChem BioAssay (NCI) are described below.

The panel holds about 83,000 compounds, 20% with a hit somewhere; the sample as a whole holds those more often.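 Negative percent growth values reflect cell death: -40 means 40% of the cells present at the start died, and -100 means all died.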 Calls of active or inactive are those of the source. The calls were made as follows: active = growth percent below 10; inactive = the rest.

The experiment has as its system K-562 leukemia. The experiment in a line: NCI-60 one-dose screen, 48 h (100 = growth as untreated, 0 = no growth, -100 = all killed). The following applies: 10 µM.
`CCCN(CCC)C(=O)[C@H](CC)[C@@H]1CC[C@@H](C)[C@@H]([C@H](C)[C@@H](O)[C@@H](C)C(=O)[C@H](CC)C2O[C@]3(C=C[C@@H](O)[C@]4(CC[C@@](C)([C@H]5CC[C@](O)(CC)[C@H](C)O5)O4)O3)[C@H](C)C[C@@H]2C)O1` (stereo partly specified): the growth is 10.4% (inactive).

For `OCC1OC(n2cnc3c(NCc4ccco4)ncnc32)C(O)C1O` (stereo unspecified), the growth was 33% (inactive).

In the case of `CC[C@@H](C(=O)[C@H](C)[C@H](O)[C@@H](C)[C@H]1O[C@H]([C@@H](CC)C(=O)O)CC[C@H]1C)C1O[C@]2(C=C[C@@H](O)[C@]3(CC[C@@](C)([C@H]4CC[C@](O)(CC)[C@H](C)O4)O3)O2)[C@H](C)C[C@@H]1C` (stereo partly specified), the growth is 6.72% (active).

In the case of `O=C(/C=C/c1cccc(B(O)O)c1)c1cccc(B(O)O)c1`, the growth was 11.5% (inactive).

In the case of `Cc1ccc(Cl)cc1NC(=O)CCl`, the growth is 39% (inactive).

As to `COc1cc(/C=C/c2cc(/C=C/c3ccc(O)c(OC)c3)nc(N)n2)ccc1O`, the growth is 5.49% (active).

For the compound `C/C(=N\O)c1ccc(NC(=O)CSc2nnc(-c3ccccc3)n2-c2ccccc2)cc1`, the growth was 95.8% (inactive).

Take `O=C(NCCCNS(=O)(=O)c1ccc(Cl)cc1)Nc1ccc(-n2cc(-c3ccncc3)c(-c3ccc(Cl)c(O)c3)n2)cc1`: the growth is 10.1% (inactive).

For the compound `CS(=O)(=O)c1nccc(-c2c(-c3cccc(OCCN4CCOCC4)c3)nc3sccn23)n1`, the growth was 91.5% (inactive).

Turning to `C=CCSC(CC)(CC)C(=O)NC`, the growth was 98.3% (inactive).

Turning to `CCn1c(SC/C(=N/O)c2ccccc2)nnc1-c1ccccc1`, the growth is 86% (inactive).
